Assay results as given in the supplement of paper PMC6555819.

Key:
Assay in all cases: PBM binding z-score (relative to random genomic background probes); higher = stronger binding; sequences stand for … in GC…GCGATTGACAGCGTAGAATGAAGG
[1] = test system: PPARg:RXRa DBDmut IVT, anti-RXR (DBD mutation: RXRa K156A/R161A, NR concentration 270 nM, RXRa partner concentration 90 nM)
In short: (§1)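 Random background probes are the reference for binding z-scores. These scores derive from regression-normalized fluorescence on custom Agilent 4×180K protein-binding microarrays incubated 1 h with ligand-free nuclear receptor dimers. Binding was detected with antibodies against each partner (one per run).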

[2] = test system: PPARg:RXRa IVT, anti-PPARg (NR concentration 270 nM, RXRa partner concentration 90 nM)
In short: as §1

[3] = test system: PPARg DBDmut:RXRa IVT, anti-PPARg (DBD mutation: PPARg1 K132A/R137A, NR concentration 270 nM, RXRa partner concentration 90 nM)
In short: as §1

[4] = test system: PPARg DBDmut IVT, anti-PPARg (DBD mutation: PPARg1 K132A/R137A, NR concentration 270 nM)
In short: as §1

[5] = test system: PPARg homodimer (NR concentration 180 nM)
In short: as §1

[6] = test system: PXR:RXRa (NR concentration 270 nM, RXRa partner concentration 90 nM)
In short: as §1

[7] = test system: PXR homodimer (NR concentration 270 nM)
In short: as §1

[8] = test system: RARa:RXR (NR concentration 270 nM, RXRa partner concentration 90 nM)
In short: as §1

[9] = test system: RARa homodimer (NR concentration 270 nM)
In short: as §1

[10] = test system: RARb:RXRa (NR concentration 270 nM, RXRa partner concentration 90 nM)
In short: as §1

Sequence | PBM binding z-score [1] | PBM binding z-score [2] | PBM binding z-score [3] | PBM binding z-score [4] | PBM binding z-score [5] | PBM binding z-score [6] | PBM binding z-score [7] | PBM binding z-score [8] | PBM binding z-score [9] | PBM binding z-score [10]
GCGAGTTGGTCAGTAAAAGGTCACACACCGGTCG | 0.617 | 2.26 | 0.948 | -0.184 | 4.06 | 5.14 | 1.31 | 5.93 | 2.5 | 4.33
CGTCCAAGGTCAATGCTAGGTCAGTGCAAGCATT | 3.46 | 3.77 | -0.816 | -0.276 | 4.69 | 4.69 | 1.57 | 5.52 | 1.48 | 5.25
TCATATACGTAATACAGGTGAAAGTCGGCATCTA | 2.77 | 1.63 | 0.572 | 1.29 | 1.17 | 0.689 | 0.477 | 0.982 | 1 | 0.727
GCAGACAGGTGAAACGCAGGTAATTCAGGGTGGC | 0.893 | 0.576 | -0.406 | -0.569 | 0.0586 | -0.158 | -0.351 | 0.462 | -0.448 | 0.697
ACTCTTAGTTGAGACGAGGGCAACCGATAGGTTG | -0.123 | 0.386 | -0.0171 | 0.118 | -0.417 | 1.34 | -0.122 | 0.668 | -0.22 | 0.939
CCTGCTAGGTCAATGGTCTGCTAAAGCAGCTCGC | 4.23 | 3.5 | -0.516 | -0.86 | 1.16 | 0.731 | -0.482 | 1.36 | -0.721 | 3.78
AGGCAAAGTTCACTAGGTAACGTAAGATTCAGCT | 2.96 | 4.77 | 1.25 | 1.49 | 3.61 | 4.02 | 2.73 | 2.94 | 1.73 | 4.61
TAACCTAGGTCATTCAGGGGCCAGTATAGAAAGC | 3.77 | 4.77 | 0.824 | 0.744 | 2.96 | 3.09 | 0.651 | 4.06 | 0.531 | 4.33
CGTACTGGGCCAAAAAGGTCATTGATGCCGATAA | 4.13 | 3.76 | -0.0861 | -0.32 | 3.08 | 4.6 | 3.5 | 4.94 | 1.6 | 3.87
CCGACTGGGGAAAGGTTACCATAACGCACAGCCA | 0.181 | 0.852 | -0.712 | -0.726 | 1.01 | 1.26 | 0.0491 | 1.9 | 0.439 | 1.74
TAGCCTATGTCATGGGCCAGTATACCACGCGAAC | -0.759 | 0.165 | -0.733 | 0.201 | -0.377 | -0.487 | -0.151 | 0.249 | -0.171 | 0.192
GCTGCTAGCTCAACTGATGGTCAGCTAAAGCTCG | -0.64 | -0.817 | -1.66 | -1.33 | -1.88 | -0.933 | -1.77 | -1.22 | -1.08 | -0.407
CGTCCAAGGTCAATGATAGGTCAGTGAAAGCATT | 3.37 | 3.61 | 0.384 | -0.272 | 6.66 | 5.17 | 1.58 | 6.7 | 1.7 | 5.31
CCTACTGGGCCAAAAAGGTCAATGATGCCGATAA | 3.37 | 4.64 | 0.0987 | -0.775 | 2.6 | 3.47 | 0.909 | 3.89 | 0.262 | 4
CCAGACCGGTGAGAAGGTAACTCAGCCTCGATTA | -0.324 | -0.727 | -1.57 | -1.1 | 0.768 | -0.393 | -0.18 | -0.155 | 0.901 | -0.00175
CAAACTAGGTCAAAGGTCCAAGTCGAGCCAACCA | 8.79 | 8.36 | 1.57 | 1.19 | 3.75 | 3.24 | 0.0421 | 5.03 | 0.553 | 4.19
CGTCAAAGTTCAACTCAGGTAACGTAAAGCACGC | 0.639 | 2.02 | 0.699 | 0.924 | 4.03 | 5.4 | 3.74 | 4.37 | 1.92 | 5.15
TAGCCTAGGTCATTGGGCCAGGATAGTACGCATC | 2.04 | 3.75 | 0.235 | 0.25 | 0.798 | 1.05 | -0.39 | 1.99 | -0.0581 | 3.49
CCTACTGGGCCAAGGGCATTGATCAGTCAAAGCA | 2.73 | 3.65 | -0.869 | -1.53 | 0.181 | -0.452 | -0.173 | -0.637 | -1.18 | 0.896
GCGACTGGGGCATCAGCAGGTTACCACAACTTAA | 3.58 | 3.42 | -0.499 | -0.426 | 0.249 | 0.125 | -0.569 | 0.565 | -0.456 | 0.902
CAAACTAGGTCAAGGGTCAAAGTCGAGCCAACCA | 8.5 | 9.08 | 6.09 | 4.1 | 5.23 | 5.66 | 0.825 | 7.15 | 1.84 | 5.38
TCGAGTAGGTTAGGGACATTCAGAATGGCGTCGA | 1.85 | 1.17 | -0.378 | -1.4 | 0.27 | -0.0606 | -0.414 | 0.186 | -0.0818 | 0.661
CGTTACGGGTCACGAGGTTATAGCACGACGAGCG | 4.5 | 5.57 | 1.39 | 0.539 | 1.92 | 4.65 | 0.178 | 5.93 | 0.803 | 4.56
CGACCAAGGTCATAGGAGGTCAGTGAAGACAGAT | 3.37 | 4.52 | 0.399 | -0.258 | 5.37 | 6.88 | 4.39 | 6.18 | 2.16 | 5.22

Sequence | PBM binding z-score [1] | PBM binding z-score [2] | PBM binding z-score [3] | PBM binding z-score [4] | PBM binding z-score [5] | PBM binding z-score [6] | PBM binding z-score [7] | PBM binding z-score [8] | PBM binding z-score [9] | PBM binding z-score [10]
CCGACTGGGGCAAGGTGACCATAACGCACAGCCA | 2.69 | 3.79 | -0.323 | -0.812 | 0.0642 | -0.346 | -0.578 | -0.0197 | -0.0269 | 1.14
TTACCAAGGTGAAAGGTGGTTGATGCACGCCTTG | 3.12 | 3.55 | -0.573 | -0.258 | 0.847 | 0.419 | -0.541 | 1.35 | 0.211 | 1.5
TCATATAGGTAAAAGGTGAACGTCGGTGTGGTAA | 5.71 | 5.6 | 1.12 | 1.53 | 1.65 | 1.86 | 0.862 | 2.9 | 1.07 | 2.15
CCATACGGGTCAAGGTTATAGCACGGGTGGTACG | 1.2 | 3.15 | 0.543 | -0.539 | 2.1 | 3.06 | 0.247 | 3.82 | 0.795 | 4.1
CGTCCAAGGTCATAGGAGGTCAGTGTAGACAGAT | 3.65 | 4.6 | 0.558 | 0.275 | 4.52 | 6.7 | 3.78 | 6.16 | 1.57 | 5.32
ACTAGTTGGTCAGCGGAGGTCACACACAATTCGG | 1.63 | 2.75 | 1.36 | 0.469 | 3.06 | 4.99 | 1.8 | 4.46 | 1.6 | 3.59
TTACCTAGGTGAGCTGAGGTCGTTGATCCAACTC | 3.01 | 3.01 | -0.362 | 0.266 | 0.32 | 3.55 | 0.214 | 1.94 | -1.28 | 0.93
TAGCGTAGGTCATTGGGCCAGTATAGTACGCATC | 1.8 | 3.26 | 0.193 | -0.343 | 1.85 | 2.07 | -0.335 | 2.36 | -0.0783 | 3.74
CAAACTAGGTCATCGGAAGGTCAAAGTCCGCATG | 7.98 | 8.45 | 2.01 | 2.98 | 5.96 | 5.37 | 1.97 | 6.84 | 1.67 | 4.97
TCAGACAGGTGAATGTAACTCAGGTACGCAGTCG | 2.43 | 0.904 | -0.264 | -0.0774 | 0.0893 | 0.012 | -0.109 | 0.0859 | -0.00412 | 0.652
ACTATTAGTTGAGACGATGGCAACCGATAGGTTG | 0.172 | 0.0295 | 0.79 | 1.06 | 0.664 | -0.242 | -0.102 | -0.204 | 0.657 | -0.199
CGTCCAAGGTCATAGGAGGACAGTGAAGACAGAT | 2.87 | 3.57 | 0.568 | 0.524 | 3.01 | 5.67 | 1.55 | 4.89 | 1.62 | 4.98
AGAATGAGTTTATACGTAGATCAGGGAAGAAAGT | -0.616 | 0.0744 | 0.757 | 0.612 | -0.608 | 0.81 | 1.21 | -0.34 | 0.222 | 0.0922
CCGACTGGGGCAGAAAGGTTACAATACCATCCGG | 1.65 | 1.7 | -0.655 | -0.38 | 0.958 | 1.14 | -0.0674 | 1.67 | 0.24 | 1.73
ATCGAAAGGTCGACAAGGTGAGTATACACCGTTT | 0.456 | 1.98 | 1.72 | 1.65 | 1.43 | 2.86 | 0.683 | 3.78 | 0.202 | 4.02
CCTGCCAGGTCAATGGTCAGCTAAAGCAGCTCGC | 1.49 | 2.41 | -0.936 | -1.59 | 0.763 | 1.6 | -0.223 | 1.96 | -0.54 | 3.66
CCGACTGGAGCAAAGGTTACCATACTCAGTACGA | 2.35 | 3.51 | -0.17 | 0.137 | 0.916 | 1.77 | 0.124 | 2.73 | -0.322 | 1.74
TCTAGCAGACCAGAGGGTCACTCAAGAGGTACGG | 0.667 | -0.0326 | -0.965 | -2.06 | 0.364 | 1.38 | -0.694 | 1.85 | -0.734 | 1.81
TGTCAAAGTTCAAAGCTAACGTAAGTATCCACAC | 0.771 | 3.82 | 1.34 | 1.18 | 2.01 | 4.29 | 3.01 | 3.5 | 1.14 | 5.04
ACTTACGGGTCACCGAGGTTATAGCACGCGTATA | 4.12 | 5.23 | 2.17 | 1.98 | 3.07 | 5.54 | 3.25 | 6.06 | 1.56 | 4.67
ACAGACATGTGATGAAGGTAACTCAGGCTATCAT | -0.334 | 0.139 | 0.595 | 0.868 | -0.0569 | -0.448 | -0.319 | -0.161 | -0.142 | -0.338
CGTCAAAGTTCGACTAAGGTAACGTAAAGCACGC | 0.0158 | 0.996 | -0.0779 | -0.2 | 1 | 2.49 | 0.543 | 1.92 | 0.582 | 2.49
GCATATAGGTAATACAAGGTGAACGTCCGATTGT | 4.57 | 3.63 | 0.578 | 0.846 | 0.673 | 0.252 | 0.124 | 1.37 | 0.675 | 0.51
CCGACTGAGGCATAAGGTTACCATAAGCCAGCCC | 0.216 | -0.451 | -0.747 | -0.854 | 0.366 | 0.286 | -0.308 | 1.03 | 0.101 | 0.876
